Test results from the supplement of paper PMC10849652.
Of roughly 8,800 targets only a part is listed; those with a hit were picked by preference. About 0.5% of all pairs of compound and target were hits.

Experiments:
Test in all cases: log2 fold change, soluble protein after heating vs DMSO (PISA); higher = thermal stabilisation; K562 lysate, 10 uM; active = over 0.2 and 3.5 SD of the protein, either way, in both replicates (recomputed)
vemurafenib = compound: CCCS(=O)(=O)Nc1ccc(F)c(C(=O)c2c[nH]c3ncc(-c4ccc(Cl)cc4)cc23)c1F [vemurafenib]
Procedure, shortened: (§1)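 Dounce homogenisation of K562 pellets in PBS pH 7.4 with 1 mM MgCl2 produced a crude extract, used at 1 mg/mL protein. Exposure to 10 μM compound lasted 30 min, and aliquots were then heated for 3 min across 48°C-58°C, pooled and brought to 0.5% NP-40 at 4°C. The supernatant after 21,000xg for 90 min was quantified by TMTpro 16plex LC-MS/MS with channel sums equalised. Duplicate values are given as log-two fold change in thermal stability relative to solvent controls.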

[1] = compound: CCCS(=O)(=O)Nc1ccc(F)c(C(=O)c2c[nH]c3ncc(Cl)cc23)c1F
Procedure, shortened: as §1

barasertib = compound: CCN(CCCOc1ccc2c(Nc3cc(CC(=O)Nc4cccc(F)c4)[nH]n3)ncnc2c1)CCOP(=O)(O)O [barasertib]
Procedure, shortened: as §1

[2] = compound: CC[C@@H]1C(=O)N(C)c2cnc(Nc3ccc(C(=O)NC4CCN(C)CC4)cc3OC)nc2N1C1CCCC1
Procedure, shortened: as §1

volasertib = compound: CC[C@@H]1C(=O)N(C)c2cnc(Nc3ccc(C(=O)N[C@H]4CC[C@H](N5CCN(CC6CC6)CC5)CC4)cc3OC)nc2N1C(C)C [volasertib]
Procedure, shortened: as §1

[3] = compound: CCn1c(C(=O)N(C2CC2)C2CC2)cc2c3c(ncn3C)c(Nc3cc(C)n(C)n3)nc21
Procedure, shortened: as §1

[4] = compound: CCn1cc(-c2ccnc3[nH]c(-c4cccc(CN(C)C)c4)cc23)c(-c2ccc(NC(=O)N(C)C)cc2)n1
Procedure, shortened: as §1

[5] = compound: CN1CCC(CNc2ccc3ncc(-c4cccc(OC(F)(F)F)c4)n3n2)CC1
Procedure, shortened: as §1

saracatinib = compound: CN1CCN(CCOc2cc(OC3CCOCC3)c3c(Nc4c(Cl)ccc5c4OCO5)ncnc3c2)CC1 [saracatinib]
Procedure, shortened: as §1

sotrastaurin = compound: CN1CCN(c2nc(C3=C(c4c[nH]c5ccccc45)C(=O)NC3=O)c3ccccc3n2)CC1 [sotrastaurin]
Procedure, shortened: as §1

Measured: log2 fold change

EPHX2 (UniProt P34913)
inactive: vemurafenib -0.026 | [1] -0.01 | barasertib -0.026 | [2] 0.016 | volasertib 0.041 | [3] -0.004 | [4] -0.044 | [5] 0.119 | saracatinib -0.018 | sotrastaurin 0.06

DYNC1I2 isoform 2 (UniProt Q13409)
Chain of UniProt Q13409 (Q13409 whole entry, looked up): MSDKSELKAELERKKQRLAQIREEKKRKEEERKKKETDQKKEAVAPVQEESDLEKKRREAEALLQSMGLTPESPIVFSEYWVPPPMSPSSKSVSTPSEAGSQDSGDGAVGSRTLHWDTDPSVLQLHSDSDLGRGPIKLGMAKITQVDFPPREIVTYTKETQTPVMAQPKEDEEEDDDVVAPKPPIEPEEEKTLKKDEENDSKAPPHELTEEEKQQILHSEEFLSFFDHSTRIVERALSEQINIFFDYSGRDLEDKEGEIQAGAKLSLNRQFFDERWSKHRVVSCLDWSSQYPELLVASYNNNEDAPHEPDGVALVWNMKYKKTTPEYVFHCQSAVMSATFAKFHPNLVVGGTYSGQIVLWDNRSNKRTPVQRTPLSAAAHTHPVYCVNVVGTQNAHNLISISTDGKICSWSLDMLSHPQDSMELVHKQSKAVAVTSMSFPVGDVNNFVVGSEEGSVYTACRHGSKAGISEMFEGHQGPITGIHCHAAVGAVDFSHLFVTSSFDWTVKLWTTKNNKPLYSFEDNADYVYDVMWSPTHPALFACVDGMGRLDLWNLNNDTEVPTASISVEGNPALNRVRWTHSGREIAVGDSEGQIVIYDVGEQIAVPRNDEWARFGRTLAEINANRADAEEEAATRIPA
inactive: vemurafenib -0.073 | [1] 0.042 | barasertib -0.123 | [2] 0.132 | volasertib -0.039 | [3] 0.035 | [4] -0.022 | [5] 0.082 | saracatinib -0.077 | sotrastaurin 0.006

EBP (UniProt Q15125)
inactive: vemurafenib 0.056 | [1] 0.024 | barasertib 0.069 | [2] 0.071 | volasertib 0.038 | [3] -0.024 | [4] -0.354 | [5] 0.044 | saracatinib 0.135 | sotrastaurin -0.103

FAM118B (UniProt Q9BPY3)
inactive: vemurafenib -0.06 | [1] 0.03 | barasertib 0.004 | [2] -0.014 | volasertib 0.001 | [3] 0.022 | [4] -0.03 | [5] -0.027 | saracatinib 0.004 | sotrastaurin 0.048

DTWD1 (UniProt Q8N5C7)
inactive: vemurafenib 0.028 | [1] 0.018 | barasertib -0.005 | [2] 0.024 | volasertib -0.036 | [3] 0.016 | [4] -0.026 | [5] -0.032 | saracatinib -0.033 | sotrastaurin 0.019

FXR1 (UniProt P51114)
Chain of UniProt P51114 (P51114 whole entry, looked up): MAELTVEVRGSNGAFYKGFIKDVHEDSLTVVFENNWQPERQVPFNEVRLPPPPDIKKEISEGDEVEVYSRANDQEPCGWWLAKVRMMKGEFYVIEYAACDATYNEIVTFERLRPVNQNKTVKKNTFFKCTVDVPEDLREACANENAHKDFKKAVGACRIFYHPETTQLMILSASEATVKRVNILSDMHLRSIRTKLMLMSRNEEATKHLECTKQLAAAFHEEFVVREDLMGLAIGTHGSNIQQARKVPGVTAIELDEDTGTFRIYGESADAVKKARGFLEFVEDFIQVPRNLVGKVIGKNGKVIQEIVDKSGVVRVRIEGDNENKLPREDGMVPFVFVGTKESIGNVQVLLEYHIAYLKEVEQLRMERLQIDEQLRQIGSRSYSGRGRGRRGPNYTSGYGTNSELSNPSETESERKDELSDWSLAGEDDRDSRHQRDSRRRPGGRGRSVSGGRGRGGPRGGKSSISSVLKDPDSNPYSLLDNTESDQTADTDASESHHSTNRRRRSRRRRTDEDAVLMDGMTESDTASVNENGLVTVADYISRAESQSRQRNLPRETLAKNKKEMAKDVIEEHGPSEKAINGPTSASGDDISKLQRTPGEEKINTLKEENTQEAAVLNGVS
inactive: vemurafenib -0.047 | [1] 0.009 | barasertib 0.01 | [2] -0.036 | volasertib -0.022 | [3] 0.018 | [4] -0.107 | [5] 0.012 | saracatinib -0.036 | sotrastaurin -0.011

EDC3 (UniProt Q96F86)
inactive: vemurafenib -0.011 | [1] 0.019 | barasertib -0.01 | [2] 0.066 | volasertib -0.016 | [3] -0.012 | [4] -0.017 | [5] -0.043 | saracatinib 0.006 | sotrastaurin 0.018

EIF2B5 (UniProt Q13144)
inactive: vemurafenib -0.007 | [1] 0.019 | barasertib 0.013 | [2] -0.012 | volasertib -0.027 | [3] 0.021 | [4] -0.065 | [5] -0.057 | saracatinib 0.009 | sotrastaurin 0.038

ETHE1 (UniProt O95571)
inactive: vemurafenib -0.018 | [1] 0.022 | barasertib 0.076 | [2] -0.013 | volasertib -0.017 | [3] -0.007 | [4] 0.044 | [5] 0.003 | saracatinib 0.001 | sotrastaurin -0.004

EIF2B3 (UniProt Q9NR50)
active: [4] 0.287
inactive: vemurafenib 0.013 | [1] 0.021 | barasertib -0.008 | [2] -0.028 | volasertib -0.02 | [3] 0.044 | [5] -0.111 | saracatinib 0.005 | sotrastaurin -0.003

FDFT1 (UniProt P37268)
inactive: vemurafenib -0.012 | [1] 0.111 | barasertib 0.023 | [2] 0.005 | volasertib -0.069 | [3] 0.01 | [4] -0.047 | [5] -0.022 | saracatinib -0.019
active: sotrastaurin 0.437

FIGNL1 (UniProt Q6PIW4)
inactive: vemurafenib -0.012 | [1] 0.042 | barasertib 0.03 | [2] -0.063 | volasertib -0.047 | [3] 0.027 | [4] -0.108 | [5] 0.036 | saracatinib 0.006 | sotrastaurin -0.015

FADS1, A0A0A0MR51
inactive: vemurafenib -0.041 | [1] 0.145 | barasertib -0.018 | [2] 0.02 | volasertib -0.187 | [3] -0.062 | [4] -0.021 | [5] -0.078 | saracatinib -0.026 | sotrastaurin -0.037

FAM83A (UniProt Q86UY5)
inactive: vemurafenib 0.038 | [1] -0.002 | barasertib 0.035 | [2] -0.001 | volasertib 0.003 | [3] 0.05 | [4] 0.103 | [5] 0.06 | saracatinib 0.01 | sotrastaurin -0.049

FECH isoform 2 (UniProt P22830)
inactive: vemurafenib 0.363 | barasertib -0.082 | [2] 0.477 | volasertib 0.078 | [3] -0.03 | [4] 0.128 | [5] 0.699 | saracatinib -0.287 | sotrastaurin 0.014
active: [1] -0.891

ESYT2 (UniProt H7BXI1)
inactive: vemurafenib -0.047 | [1] -0.044 | barasertib 0.046 | [2] -0.065 | volasertib -0.036 | [3] -0.009 | [4] 0.037 | [5] -0.068 | saracatinib 0.033 | sotrastaurin -0.003

EWSR1 isoform 5 (UniProt Q01844)
inactive: vemurafenib 0.033 | [1] -0.023 | barasertib -0.013 | [2] 0.039 | volasertib 0.045 | [3] -0.006 | [4] -0.019 | [5] 0.021 | saracatinib -0.017 | sotrastaurin 0.037

FPGT (UniProt O14772)
inactive: vemurafenib -0.008 | [1] 0.011 | barasertib 0.048 | [2] -0.064 | volasertib -0.018 | [3] 0.008 | [5] -0.054 | saracatinib 0.017 | sotrastaurin -0.001
active: [4] 0.415

EMC7 (UniProt Q9NPA0)
Chain of UniProt Q9NPA0 (Q9NPA0 whole entry, looked up): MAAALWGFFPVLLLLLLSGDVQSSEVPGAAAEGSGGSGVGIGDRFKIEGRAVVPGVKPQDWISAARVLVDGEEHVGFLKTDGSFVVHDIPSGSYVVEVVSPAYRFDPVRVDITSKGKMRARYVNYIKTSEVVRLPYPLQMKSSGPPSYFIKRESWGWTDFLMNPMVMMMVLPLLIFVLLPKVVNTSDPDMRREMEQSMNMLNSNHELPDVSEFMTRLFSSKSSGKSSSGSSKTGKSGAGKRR
active: [4] -0.37
inactive: vemurafenib 0.034 | [1] 0.004 | barasertib -0.006 | [2] 0.034 | volasertib 0 | [3] -0.023 | [5] 0.125 | saracatinib 0.005 | sotrastaurin 0.026

FANCD2 isoform 1 (UniProt Q9BXW9)
inactive: vemurafenib 0.067 | [1] 0.053 | barasertib 0.04 | [2] 0.14 | volasertib -0.045 | [3] 0.017 | [4] -0.135 | [5] 0.02 | saracatinib 0.016 | sotrastaurin -0.029

EXOC4 (UniProt Q96A65)
inactive: vemurafenib 0.079 | [1] 0.01 | barasertib 0.055 | [2] -0.06 | volasertib -0.055 | [3] 0.025 | [4] 0.022 | [5] -0.079 | saracatinib 0.006 | sotrastaurin 0.018

EXOC1 (UniProt Q9NV70)
inactive: vemurafenib 0 | [1] 0.027 | barasertib 0.051 | [2] -0.106 | volasertib -0.03 | [3] 0.082 | [4] 0.053 | [5] -0.119 | saracatinib 0 | sotrastaurin 0.02

GCN1 (UniProt Q92616)
Chain of UniProt Q92616 (Q92616 whole entry, looked up): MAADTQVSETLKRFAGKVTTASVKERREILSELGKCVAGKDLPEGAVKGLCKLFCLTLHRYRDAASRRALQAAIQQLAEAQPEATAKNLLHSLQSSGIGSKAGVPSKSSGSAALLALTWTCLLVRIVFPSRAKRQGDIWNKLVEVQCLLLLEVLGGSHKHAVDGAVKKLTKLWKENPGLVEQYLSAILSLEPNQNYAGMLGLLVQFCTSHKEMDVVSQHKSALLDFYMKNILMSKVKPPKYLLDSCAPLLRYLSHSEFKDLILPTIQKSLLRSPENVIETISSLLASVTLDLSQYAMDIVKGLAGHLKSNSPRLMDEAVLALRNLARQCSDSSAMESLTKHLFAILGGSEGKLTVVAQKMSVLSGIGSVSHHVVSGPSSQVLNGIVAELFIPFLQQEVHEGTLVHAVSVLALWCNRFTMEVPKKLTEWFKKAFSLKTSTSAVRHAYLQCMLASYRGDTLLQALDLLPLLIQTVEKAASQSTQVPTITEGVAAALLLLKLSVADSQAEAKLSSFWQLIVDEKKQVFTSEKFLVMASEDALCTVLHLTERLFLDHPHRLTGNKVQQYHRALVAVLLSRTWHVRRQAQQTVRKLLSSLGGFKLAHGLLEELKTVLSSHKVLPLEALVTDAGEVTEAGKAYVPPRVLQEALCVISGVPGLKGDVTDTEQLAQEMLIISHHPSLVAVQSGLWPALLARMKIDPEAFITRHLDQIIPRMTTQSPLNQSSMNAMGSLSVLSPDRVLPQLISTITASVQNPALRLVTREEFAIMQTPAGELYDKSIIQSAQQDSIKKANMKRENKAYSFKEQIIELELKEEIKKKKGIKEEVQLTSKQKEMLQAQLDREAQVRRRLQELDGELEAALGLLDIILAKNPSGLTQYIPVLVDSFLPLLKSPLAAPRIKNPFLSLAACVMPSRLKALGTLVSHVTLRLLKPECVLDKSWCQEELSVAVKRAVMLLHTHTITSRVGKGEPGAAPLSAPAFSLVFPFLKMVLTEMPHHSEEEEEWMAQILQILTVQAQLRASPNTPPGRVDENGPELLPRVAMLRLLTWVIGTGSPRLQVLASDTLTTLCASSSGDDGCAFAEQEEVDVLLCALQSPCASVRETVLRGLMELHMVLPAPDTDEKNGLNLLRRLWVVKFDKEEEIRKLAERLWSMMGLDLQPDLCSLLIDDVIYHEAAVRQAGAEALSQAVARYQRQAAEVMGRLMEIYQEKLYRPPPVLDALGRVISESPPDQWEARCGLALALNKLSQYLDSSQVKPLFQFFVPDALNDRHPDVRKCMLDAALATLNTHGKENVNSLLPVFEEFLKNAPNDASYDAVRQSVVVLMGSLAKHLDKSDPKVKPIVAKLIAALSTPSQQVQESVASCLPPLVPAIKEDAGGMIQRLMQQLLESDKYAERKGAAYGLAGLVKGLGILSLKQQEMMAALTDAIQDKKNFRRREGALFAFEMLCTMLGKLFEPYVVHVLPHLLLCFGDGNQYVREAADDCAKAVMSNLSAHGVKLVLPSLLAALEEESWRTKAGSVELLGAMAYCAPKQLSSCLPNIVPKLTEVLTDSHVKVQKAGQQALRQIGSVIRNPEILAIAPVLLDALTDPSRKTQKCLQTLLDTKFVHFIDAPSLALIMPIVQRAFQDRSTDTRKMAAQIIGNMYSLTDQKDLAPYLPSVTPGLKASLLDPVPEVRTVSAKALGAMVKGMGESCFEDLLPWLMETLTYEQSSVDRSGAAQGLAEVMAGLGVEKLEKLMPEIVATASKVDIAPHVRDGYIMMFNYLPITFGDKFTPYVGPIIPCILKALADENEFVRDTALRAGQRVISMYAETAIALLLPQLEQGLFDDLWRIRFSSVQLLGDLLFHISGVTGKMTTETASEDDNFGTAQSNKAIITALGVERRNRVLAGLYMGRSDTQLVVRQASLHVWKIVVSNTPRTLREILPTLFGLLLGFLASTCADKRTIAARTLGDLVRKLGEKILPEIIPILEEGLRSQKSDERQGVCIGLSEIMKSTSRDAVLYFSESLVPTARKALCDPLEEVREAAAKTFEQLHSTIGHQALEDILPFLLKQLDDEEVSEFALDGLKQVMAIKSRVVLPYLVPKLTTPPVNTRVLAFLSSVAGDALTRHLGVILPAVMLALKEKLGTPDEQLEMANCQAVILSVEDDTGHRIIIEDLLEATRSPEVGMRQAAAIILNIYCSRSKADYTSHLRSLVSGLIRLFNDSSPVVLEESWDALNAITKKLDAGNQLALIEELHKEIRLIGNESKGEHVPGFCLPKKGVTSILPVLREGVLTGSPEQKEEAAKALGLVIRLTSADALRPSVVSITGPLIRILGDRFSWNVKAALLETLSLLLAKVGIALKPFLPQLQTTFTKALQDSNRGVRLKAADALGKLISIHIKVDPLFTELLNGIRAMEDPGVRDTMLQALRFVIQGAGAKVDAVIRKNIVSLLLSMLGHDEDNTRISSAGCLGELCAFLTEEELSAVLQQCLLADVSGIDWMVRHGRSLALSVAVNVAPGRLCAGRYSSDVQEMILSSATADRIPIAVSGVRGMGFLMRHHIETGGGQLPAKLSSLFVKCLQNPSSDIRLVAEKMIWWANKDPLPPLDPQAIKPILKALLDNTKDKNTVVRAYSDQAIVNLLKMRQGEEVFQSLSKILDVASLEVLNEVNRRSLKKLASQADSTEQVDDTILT
inactive: vemurafenib 0.025 | [1] 0.004 | barasertib 0.061 | [2] -0.107 | volasertib -0.084 | [3] 0.082 | [4] -0.05 | [5] -0.07 | saracatinib 0.015 | sotrastaurin -0.006

EPB41 (UniProt P11171)
inactive: vemurafenib -0.051 | [1] 0.005 | barasertib -0.009 | [2] -0.033 | volasertib -0.02 | [3] 0.022 | [4] 0.026 | [5] -0.135 | saracatinib 0.014 | sotrastaurin 0.026

DUS3L (UniProt Q96G46)
active: [4] 0.246
inactive: vemurafenib -0.055 | [1] 0.004 | barasertib -0.038 | [2] -0.025 | volasertib 0.005 | [3] -0.043 | [5] -0.048 | saracatinib 0.021 | sotrastaurin 0.033

EPRS (UniProt P07814)
inactive: vemurafenib 0.01 | [1] -0.001 | barasertib 0.001 | [2] -0.077 | volasertib -0.068 | [3] 0.024 | [4] -0.025 | [5] -0.035 | saracatinib 0.014 | sotrastaurin 0.02

ERCC4 (UniProt Q92889)
Chain of UniProt Q92889 (Q92889 whole entry, looked up): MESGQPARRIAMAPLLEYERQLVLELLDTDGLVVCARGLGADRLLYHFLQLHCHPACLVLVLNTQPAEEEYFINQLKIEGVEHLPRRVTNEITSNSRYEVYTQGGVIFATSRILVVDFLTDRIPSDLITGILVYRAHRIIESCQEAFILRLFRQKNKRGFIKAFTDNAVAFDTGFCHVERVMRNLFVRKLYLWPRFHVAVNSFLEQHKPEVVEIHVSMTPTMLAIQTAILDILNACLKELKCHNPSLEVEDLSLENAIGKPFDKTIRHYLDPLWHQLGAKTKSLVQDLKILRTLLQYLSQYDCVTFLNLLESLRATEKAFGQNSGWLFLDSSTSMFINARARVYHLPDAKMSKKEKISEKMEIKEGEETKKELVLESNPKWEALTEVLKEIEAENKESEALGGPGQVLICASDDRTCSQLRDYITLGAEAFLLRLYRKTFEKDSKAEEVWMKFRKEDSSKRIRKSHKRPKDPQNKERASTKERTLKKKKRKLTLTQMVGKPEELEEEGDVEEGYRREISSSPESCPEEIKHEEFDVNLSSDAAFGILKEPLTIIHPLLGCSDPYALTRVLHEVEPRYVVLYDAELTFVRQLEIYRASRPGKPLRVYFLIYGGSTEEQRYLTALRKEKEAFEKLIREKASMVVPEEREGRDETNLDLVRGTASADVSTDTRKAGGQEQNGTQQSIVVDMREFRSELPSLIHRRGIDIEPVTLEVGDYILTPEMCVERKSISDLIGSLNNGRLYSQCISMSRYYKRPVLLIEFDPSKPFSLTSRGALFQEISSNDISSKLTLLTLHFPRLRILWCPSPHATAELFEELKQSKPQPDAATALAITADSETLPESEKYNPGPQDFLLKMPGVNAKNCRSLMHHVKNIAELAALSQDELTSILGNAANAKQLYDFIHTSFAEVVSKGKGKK
inactive: vemurafenib 0.071 | [1] 0.01 | barasertib 0.163 | [2] 0.144 | volasertib -0.006 | [3] 0.004 | [4] -0.078 | [5] 0.114 | saracatinib 0.016 | sotrastaurin 0.047

EIF2D (UniProt P41214)
inactive: vemurafenib 0.041 | [1] 0.024 | barasertib 0.017 | [2] -0.074 | volasertib -0.052 | [3] 0.001 | [4] -0.02 | [5] -0.071 | saracatinib -0.002 | sotrastaurin 0.026

FCHO1 (UniProt O14526)
inactive: vemurafenib 0.023 | [1] 0.033 | barasertib 0.02 | [2] 0.023 | volasertib -0.062 | [3] -0.026 | [4] -0.053 | [5] -0.004 | saracatinib 0.006 | sotrastaurin -0.015

GDPD1 (UniProt Q8N9F7)
inactive: vemurafenib 0.116 | [1] 0.055 | barasertib -0.005 | [2] 0.041 | volasertib -0.008 | [3] 0.004 | [4] 0.074 | [5] -0.032 | saracatinib -0.023 | sotrastaurin 0.005
